Each structure is given as a SMILES string. Where “and” joins values, the source holds several entries; their conditions need not be identical. Identical values can stand only once. Calls of active or inactive are those of the source. The calls were made as follows: active = hit-call score of the fitted dose curve at least 0.9, where 1 is the maximum; inactive = score below 0.9.

Read-out in the experiment: Interleukin-1 alpha (IL1a), IL1A (gene 3552)
The experiment is described as follows: BSK_LPS_IL1a: BioMAP Diversity Plus: LPS Assay for Interleukin-1 alpha (IL1a) Biomarker Activity (AID 2283080). The conditions noted are these: primary human HUVEC with PBMC; actives raise or lower the signal. The method, then:
BSK_LPS is a cell-based, multiplexed-readout assay that uses umbilical vein endothelium and peripheral blood mononuclear cells, a human vascular primary cell co-culture, with measurements taken at 24 hours after chemical dosing in a 96-well plate.BSK_LPS_IL1a is an assay component measured in the BSK_LPS assay. It measures IL-a antibody related to regulation of gene expression using ELISA technology.Data from the assay component BSK_LPS_IL1a was analyzed into 1 assay endpoint. This assay endpoint, BSK_LPS_IL1a, was analyzed with bidirectional fitting relative to DMSO as the negative control and baseline of activity. Using a type of binding reporter, gain or loss-of-signal activity can be used to understand changes in the signaling as they relate to the gene IL1A. Furthermore, this assay endpoint can be referred to as a primary readout, because this assay has produced multiple assay endpoints where this one serves a signaling function. To generalize the intended target to other relatable targets, this assay endpoint is annotated to the cytokine intended target family, where the subfamily is interleukins.
The levels of cell surface (or secreted, indicated by the prefix "s") biomarker endpoints were measured by ELISA. Overt cytotoxicity to cells in confluent adherent cultures (all systems other than the BT system) was assessed by measuring total protein levels using sulforhodamine B (SRB) staining in parallel cultures at the time of biomarker measurements, indicated as SRB endpoints. For proliferation assays for adherent cell types, individual cell types are cultured at sub-confluence and relative cell numbers quantified by SRB staining at time points optimized for each system (48 h: 3C and CASM3C systems; 72 h: BT and HDF3CGF systems; 96 h: SAg system). SRB was performed by staining cells with 0.1% SRB after fixation with 10% TCA and reading wells at 560 nm.Viability and proliferation of PBMC (T cells) was quantified by Alamar Blue reduction for the SAg and BT systems. For PBMC viability (referred to as PBMC Cytotoxicity within the assay endpoint names), cells were plated (75,000/well in a 96-well plate) and then chemical samples added for 1 h before addition of activators, SEB and TSST-1 (20 ng/mL final concentration each). Cells were incubated for 90 h. Then, Alamar Blue (20 uL/well) (Invitrogen, Cat DAL1100) was added for 6 h, and the plates were read with a fluorescence microplate reader at 546/580 nm (excitation/emission). For PBMC proliferation, cells were plated and activated as above but incubated for only 16 h prior to addition of Alamar Blue. Plates were read after 6 h.
On to `O=C(O)C(F)(F)C(F)(F)C(F)(F)C(F)(F)C(=O)O`, for which the result was inactive.

Regarding `Cc1c(O)cccc1O`, the outcome was inactive. For the compound `Nc1cccc(N)n1`, the outcome was inactive. As to `COc1ccc(C(=O)/C(Br)=C\C(=O)O)cc1`, the AC50 – broadly, the midpoint of the concentration-response curve, whichever way the signal moves – was 20 µM (active) and 17 µM (active). Take `O=C(Oc1ccccc1)c1ccccc1C(=O)Oc1ccccc1`: the result was inactive. On the same count and under the same terms, then `Oc1c(Cl)cc(Cl)c(Cl)c1Cl`, with “inactive”. Same read-out and setting: the result for `CCN1CN(CC)CN(CC)C1` reads “inactive”; that for `CCCCCCCCCCCC(C)=O`, “inactive”. Consider `CC/C=C\CCOC(=O)c1ccccc1O`, for which the AC50 was 29.6 µM (active). Still for that read-out and setting: the result for `CC/C=C\C/C=C\C/C=C\CCCCCCCC(=O)OC` reads 13.9 µM (active). In the case of `COc1ccc(C(=O)c2ccccc2)c(O)c1`, the result was inactive. The same measure, in the same setting: the result for `C=CC(=O)NC(C)(C)C` reads “inactive”; that for `CCCCCCOC(=O)CCCCC(=O)OCCCCCC`, “inactive”. The same measure, in the same setting: then `CC(C)C(=O)OCCc1ccccc1`, with “inactive”. The same measure, in the same setting: the result for `CCC1(C)C(=O)N(Cl)C(=O)N1Cl` (stereo not given) reads “inactive”. In the case of `CC(CCC(=O)O)(c1ccc(O)cc1)c1ccc(O)cc1`, the result was inactive. On the same count and under the same terms, then `CC(c1cc(C(C)(C)C)cc(C(C)(C)C)c1O)c1cc(C(C)(C)C)cc(C(C)(C)C)c1O`, with “inactive”; and `Oc1ccc(/C=C/c2cc(O)cc(O)c2)cc1`, with “inactive”; and `Oc1ccccc1Cc1ccccc1O`, with “inactive”.

As to `c1ccc2c(c1)[nH]c1ccccc12`, the outcome was inactive. On to `CCCCCCCCC(CO)CCCCCC` (stereo not given), for which the result was inactive.

`c1ccc(Nc2cccc3ccccc23)cc1`: the AC50 was 34.1 µM (active) and 34.7 µM (active).

In the case of `C1CNCCN1`, the outcome was inactive. Consider `O=C1CCCCCCCCCCCN1`, for which the outcome was inactive. Still for that read-out and setting: the result for `CC(Cl)COP(=O)(OCC(C)Cl)OCC(C)Cl` (stereo not given) reads “inactive”; that for `Cc1ccc([N+](=O)[O-])cc1N`, “inactive”; that for `CCc1cccc(C)c1N(C(=O)CS(=O)(=O)O)C(C)COC` (stereo not given), “inactive”. Regarding `C=C(C)C(=O)OCCCCCCCCCCCC`, the outcome was inactive. On the same count and under the same terms, the result for `CCCC(C)C(=O)OCC` (stereo not given) reads “inactive”; that for `CC(C)CCCCCOC(=O)CS`, “inactive”. Same read-out and setting: the result for `CCCCC1C(=O)N(c2ccccc2)N(c2ccccc2)C1=O` reads “inactive”; that for `O=C1CCCCCCCCCCC1`, “inactive”. Regarding `C=CCCCCCCCCC=O`, the result was inactive. On to `Clc1cc(Cl)c(Cl)c(Cl)c1Cl`, for which the AC50 was 16.2 µM (active). For `CC1(C)CC(O)CC(C)(C)N1[O]`, the result was inactive. The same measure, in the same setting: then `C=CC(=O)OCCCCCCCC(C)C`, with “inactive”. On the same count and under the same terms, the result for `O=C(Cl)c1c(Cl)c(Cl)c(C(=O)Cl)c(Cl)c1Cl` reads “inactive”; that for `Nc1nc(N)nc(-c2ccccc2)n1`, “inactive”; that for `CC(C)[N+](C)(CCOC(=O)C1c2ccccc2Oc2ccccc21)C(C)C`, “inactive”. Same read-out and setting: the result for `CCCCCCCCCCCC(=O)N(C)CC(=O)O` reads “inactive”.

(Values after PubChem BioAssay (EPA / NIEHS).)
